Our source for the growth inhibition values is PubChem BioAssay (NCI).

The nature of test [1]: NCI Yeast Anticancer Drug Screen. Data for the rad50 strain (AID 155).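 Further: 0% = growth of vehicle-only cultures of the same strain.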 The following applies: S. cerevisiae rad50 strain growth inhibition, stronger effect = higher value. The procedure, abridged: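 A DNA repair-deficient yeast mutant serves as the test organism; compound-induced growth inhibition is calculated against vehicle-treated cells.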
Test [2] can be described thus: NCI Yeast Anticancer Drug Screen. Data for the mec2-1 strain (AID 157). The settings on record: S. cerevisiae mec2-1 strain, stronger effect = higher value. The method, boiled down: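 mec2-1 yeast strain, carrying an alteration in DNA damage repair or cell cycle control, was exposed to compounds; growth inhibition was measured relative to vehicle-treated controls.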
A short description of test [3]: NCI Yeast Anticancer Drug Screen. Data for the sgs1 mgt1 strain (AID 161).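 Further: 0% = growth of cultures given vehicle only.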 The following applies: S. cerevisiae sgs1 mgt1 strain, stronger effect = higher value. The procedure, abridged: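 This yeast growth screen uses a strain with defined DNA-repair lesions; compound-treated growth is compared with vehicle-treated growth.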
A short description of test [4]: NCI Yeast Anticancer Drug Screen. Data for the cln2 rad14 strain (AID 165).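 Further: 0% = growth equal to vehicle treated cultures.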 The following applies: S. cerevisiae cln2 rad14 strain, stronger effect = higher value. The procedure, abridged:
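Yeast carrying cln2 and rad14 alterations (cell cycle control and DNA damage repair) were exposed to compounds. Growth inhibition was measured against vehicle-treated controls.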

Test [5] in a line: NCI Yeast Anticancer Drug Screen. Data for the bub3 strain (AID 167). The following applies: S. cerevisiae bub3 mutant strain, stronger effect = higher value. The method, boiled down:
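Inhibition values come from growth of compound-treated mutant yeast normalised to vehicle-treated controls.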

Test [6] in a line: NCI Yeast Anticancer Drug Screen. Data for the mlh1 rad18 strain (AID 175). The settings on record: S. cerevisiae mlh1 rad18 strain growth inhibition, stronger effect = higher value. The method, boiled down:
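Growth inhibition of the yeast strain was measured after compound exposure and expressed relative to vehicle-treated controls. The strain carries defined defects in DNA damage repair.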

The mark [7] stands for this setting: at 5.0 µM (retest, dose inferred, filed as 0.5).
The mark [8] stands for this setting: at 50.0 µM (retest, dose inferred, filed as 5.0).

This is part of a sample that, as a whole, favours compounds with a hit. Of some 79,000 tested, about 15% had one in any assay. Values without a mark were called inactive. Calls of active or inactive are those of the source. No stated cut-off is given here; in the data, active means growth inhibition above about 70%; inactive means the rest.

Consider `Nc1ccc2ccccc2c1N=Cc1ccccc1[N+](=O)[O-]`, for which the growth inhibition in test [1] (setting [7]) is -3%; in test [1] (setting [8]), 72% (active); in test [1] (at 50.0 µM), 85.8% (active); in test [2] (setting [7]), -10%; in test [2] (setting [8]), 90% (active); in test [2] (at 50.0 µM), 29.8%. For the same compound, the growth inhibition is 5% in test [3] (setting [7]); 92% (active) in test [3] (setting [8]); 96.8% (active) in test [3] (at 50.0 µM); -9% in test [4] (setting [7]); 54% in test [4] (setting [8]); -40.1% in test [4] (at 50.0 µM). Moreover, the growth inhibition in test [5] (setting [7]) is 15%; in test [5] (setting [8]), 85% (active); in test [5] (at 50.0 µM), 30.2%; in test [6] (setting [7]), 11%; in test [6] (setting [8]), 91% (active); in test [6] (at 50.0 µM), 84.3% (active).
For the compound `COC1CCC2(C)C(=CCC3C4CC(OC(C)=O)CC4(C)CCC32)C1` (configuration not stated), the growth inhibition in test [1] (setting [7]) is 0%; in test [1] (setting [8]), 5%; in test [1] (at 50.0 µM), 5.25%; in test [2] (setting [7]), -2%; in test [2] (setting [8]), 5%; in test [2] (at 50.0 µM), 0.45%. The growth inhibition is 2% in test [3] (setting [7]); 3% in test [3] (setting [8]); -4.15% in test [3] (at 50.0 µM); -1% in test [4] (setting [7]); 4% in test [4] (setting [8]); 9.5% in test [4] (at 50.0 µM). Further, the growth inhibition in test [5] (setting [7]) is 0%; in test [5] (setting [8]), 6%; in test [5] (at 50.0 µM), -7.3%; in test [6] (setting [7]), 2%; in test [6] (setting [8]) it was 9%; in test [6] (at 50.0 µM), -4.2%.
As to `CC(=O)Nc1nc(Cl)c2ncn(C3CC(OC(=O)c4ccc(C)cc4)C(COC(=O)c4ccc(C)cc4)O3)c2n1` (configuration not stated), the growth inhibition was -3% in test [1] (setting [7]); 0% in test [1] (setting [8]); 53.1% in test [1] (at 50.0 µM); 0% in test [2] (setting [7]); 6% in test [2] (setting [8]); 27.4% in test [2] (at 50.0 µM). The growth inhibition is 57% in test [3] (setting [7]); 3% in test [3] (setting [8]); 60.1% in test [3] (at 50.0 µM); -2% in test [4] (setting [7]); 0% in test [4] (setting [8]); 63.4% in test [4] (at 50.0 µM). Also, the growth inhibition was 0% in test [5] (setting [7]); -2% in test [5] (setting [8]); 33.2% in test [5] (at 50.0 µM); -20% in test [6] (setting [7]); 0% in test [6] (setting [8]); 48.6% in test [6] (at 50.0 µM).
`O=C1C(c2ccc(Br)cc2)=[N+]([O-])c2ccccc21`: the growth inhibition was 9% in test [1] (setting [7]); 94% (active) in test [1] (setting [8]); 93.5% (active) in test [1] (at 50.0 µM); 12% in test [2] (setting [7]); 84% (active) in test [2] (setting [8]); 87.3% (active) in test [2] (at 50.0 µM). The growth inhibition in test [3] (setting [7]) was 10%; in test [3] (setting [8]), 94% (active); in test [3] (at 50.0 µM), 93.8% (active); in test [4] (setting [7]), -4%; in test [4] (setting [8]) it was 47%; in test [4] (at 50.0 µM) it was 85.5% (active). Also, the growth inhibition in test [5] (setting [7]) is 19%; in test [5] (setting [8]) it was 94% (active); in test [5] (at 50.0 µM), 96.4% (active); in test [6] (setting [7]), 11%; in test [6] (setting [8]), 91% (active); in test [6] (at 50.0 µM), 95.8% (active).
As to `CCN(CC)CCCCNc1ccc(Cl)cc1`, the growth inhibition in test [1] (setting [7]) is -2%; in test [1] (setting [8]), 12%; in test [1] (at 50.0 µM), 38.2%; in test [2] (setting [7]), 1%; in test [2] (setting [8]), -2%; in test [2] (at 50.0 µM), 39.1%. Moreover, the growth inhibition in test [3] (setting [7]) is -2%; in test [3] (setting [8]), 18%; in test [3] (at 50.0 µM) it was 53.9%; in test [4] (setting [7]), 2%; in test [4] (setting [8]) it was -3%; in test [4] (at 50.0 µM), -9.2%. Besides, the growth inhibition in test [5] (setting [7]) was -1%; in test [5] (setting [8]), 10%; in test [5] (at 50.0 µM), 44.5%; in test [6] (setting [7]), -7%; in test [6] (setting [8]), 8%; in test [6] (at 50.0 µM) it was 71.6% (active).
Turning to `NC(=S)NNC(=O)c1cccnc1`, the growth inhibition in test [1] (setting [7]) was 4%; in test [1] (setting [8]), 78% (active); in test [1] (at 50.0 µM) it was -5.1%; in test [2] (setting [7]) it was 1%; in test [2] (setting [8]), 39%; in test [2] (at 50.0 µM), -5.95%. Further, the growth inhibition is 2% in test [3] (setting [7]); 46% in test [3] (setting [8]); 45.6% in test [3] (at 50.0 µM); 5% in test [4] (setting [7]); 75% (active) in test [4] (setting [8]); -31.4% in test [4] (at 50.0 µM). Also, the growth inhibition in test [5] (setting [7]) is 2%; in test [5] (setting [8]), 82% (active); in test [5] (at 50.0 µM) it was 0.15%; in test [6] (setting [7]), -1%; in test [6] (setting [8]) it was 68%; in test [6] (at 50.0 µM) it was 50.8%.
Consider `CCC[C@H]1[C@H](CCC)[C@@]2(OC(=O)C3=C2CCC=C3)[C@]12OC(=O)C1=C2CCC=C1`, for which the growth inhibition in test [1] (setting [7]) is -2%; in test [1] (setting [8]) it was 98% (active); in test [1] (at 50.0 µM), 87.8% (active); in test [2] (setting [7]), 2%; in test [2] (setting [8]), 99% (active); in test [2] (at 50.0 µM), 87.4% (active). Besides, the growth inhibition in test [3] (setting [7]) is 3%; in test [3] (setting [8]), 98% (active); in test [3] (at 50.0 µM) it was 92% (active); in test [4] (setting [7]) it was -7%; in test [4] (setting [8]) it was 99% (active); in test [4] (at 50.0 µM) it was 91.7% (active). Also, the growth inhibition in test [5] (setting [7]) was 2%; in test [5] (setting [8]), 98% (active); in test [5] (at 50.0 µM), 89% (active); in test [6] (setting [7]), 1%; in test [6] (setting [8]), 98% (active); in test [6] (at 50.0 µM) it was 89.8% (active).
Consider `COc1ccc(C2SCC(=O)N2c2ccc(-c3ccc(-n4c(-c5ccccc5)nc5ccccc5c4=O)cc3)cc2)cc1` (configuration not stated), for which the growth inhibition in test [1] (setting [7]) was 0%; in test [1] (setting [8]), 33%; in test [1] (at 50.0 µM), 21.6%; in test [2] (setting [7]), 1%; in test [2] (setting [8]), 28%; in test [2] (at 50.0 µM) it was 34.1%. For the same compound, the growth inhibition in test [3] (setting [7]) is 7%; in test [3] (setting [8]), 57%; in test [3] (at 50.0 µM), 57.4%; in test [4] (setting [7]), 42%; in test [4] (setting [8]), 41%; in test [4] (at 50.0 µM), 13.5%. The growth inhibition in test [5] (setting [7]) is 24%; in test [5] (setting [8]) it was 69%; in test [5] (at 50.0 µM), 70.9% (active); in test [6] (setting [7]) it was 18%; in test [6] (setting [8]), 68%; in test [6] (at 50.0 µM), 58.1%.
`COC1(OC)C(C#N)(C#N)C2(C(=O)Nc3ccccc32)C1(OC)OC` (configuration not stated): the growth inhibition in test [1] (setting [7]) is 11%; in test [1] (setting [8]) it was -4%; in test [1] (at 50.0 µM), 15.4%; in test [2] (setting [7]), -12%; in test [2] (setting [8]), -16%; in test [2] (at 50.0 µM) it was 12.2%. Moreover, the growth inhibition in test [3] (setting [7]) was -2%; in test [3] (setting [8]) it was -25%; in test [3] (at 50.0 µM), 97% (active); in test [4] (setting [7]), -4%; in test [4] (setting [8]) it was -7%; in test [4] (at 50.0 µM), 28%. Also, the growth inhibition in test [5] (setting [7]) is -14%; in test [5] (setting [8]) it was 38%; in test [5] (at 50.0 µM), -7.6%; in test [6] (setting [7]), 10%; in test [6] (setting [8]), -22%; in test [6] (at 50.0 µM), 90% (active).
